Values without a mark were called inactive. Active and inactive are the calls of the source.
test: MM1S myeloma cell viability, profiling panel, resazurin fluorescence, basal, 24 h, PK04 Diversity Set (AID 1174); details: higher = more signal, called active from +8 up or from −8 down;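 also: MM1S multiple myeloma cell line; test concentration not given here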

Question: For CN(C)C(=O)[C@@]1(CCS(=O)(=O)c2ccccc2)N=C(c2ccc(OCCCO)cc2)O[C@H]1c1ccccc1CN=[N+]=[N-], which z-score is on record?
Answer: Its z-score is 0.958.

Question: With Cc1ccc(S[C@]2(C(=O)NCc3ccccc3)CC(=O)N(C3Cc4ccccc4C3)[C@@H]2c2ccc(CO)cc2I)cc1 as the molecule, how does the z-score read?
Answer: Its z-score is -2.61.

Question: For C=C(C)[C@@H]1CC=C(C(O)C2C=CC3C(=O)N(C4CCCCC4)C(=O)C3N2Nc2ccc(OC)cc2)CC1 (stereo partly specified), which z-score is on record?
Answer: The z-score was -0.0469.

Question: For CC(C)(C)N1CC=CC23O[C@@H]4C=CCCOC(=O)C4[C@H]2C(=O)N(CCCO)[C@@H]3C1=O (stereo partly specified), which z-score is on record?
Answer: The z-score was -1.12.

Question: Which z-score does the source give for CN(C)C(=O)[C@]1(Cc2ccccc2N=[N+]=[N-])N=C(c2ccc(OCCCO)cc2)O[C@@H]1c1ccccc1CN=[N+]=[N-] here?
Answer: Its z-score is -1.13.

Question: With COC(=O)[C@@]1(Cc2ccc(OC)cc2)[C@H]2c3cc(C(=O)N4CCCC4)n(Cc4ccc(C)o4)c3C[C@H]2CN1C(=O)c1ccccc1 as the molecule, how does the z-score read?
Answer: Its z-score is -9.97 (active).

Question: With [N-]=[N+]=NCc1ccccc1C[C@]1(C(=O)NCCN2CCOCC2)N=C(c2ccc(OCCCO)cc2)O[C@H]1c1ccccc1 as the molecule, how does the z-score read?
Answer: Its z-score is -0.0784.

Question: With CCCCCCC#C[Si](O[C@H](c1ccccc1)c1cn(Cc2cccc(Cl)c2)nn1)(C(C)C)C(C)C as the molecule, how does the z-score read?
Answer: Its z-score is 1.31.

Question: Which z-score does the source give for COCCOC(=O)N1C(=O)[C@@]2(c3cc(C#CC4(O)CCCCCC4)ccc31)[C@H](C(=O)N1CCN(c3ncccn3)CC1)[C@H]1C(=O)O[C@H](c3ccccc3)[C@H](c3ccccc3)N1[C@@H]2c1ccc(O)cc1 here?
Answer: The z-score was -0.0906.

Question: With COc1ccc(C(=O)Nc2ccc3c(c2)[C@]2(O[C@@H](CCO)[C@H]([Si](C)(C)c4ccc(OC)cc4)[C@H]2C)C(=O)N3Cc2ccccc2)cc1 as the molecule, how does the z-score read?
Answer: Its z-score is -7.18.

Question: For COc1ccc([Si](C)(C)[C@@H]2[C@@H](CCO)O[C@]3(C(=O)N(Cc4ccccc4)c4ccc(N5CCCCC5=O)cc43)[C@H]2C)cc1, which z-score is on record?
Answer: Its z-score is -3.11.

Question: Which z-score does the source give for C#CCNS(=O)(=O)N(C)C here?
Answer: The z-score was -0.207.

Question: For COCCCNC(=O)[C@]1(CCS(=O)(=O)c2ccccc2)N=C(c2ccc(OCCCO)cc2)O[C@@H]1c1ccccc1, which z-score is on record?
Answer: Its z-score is 0.294.

Question: With CC(=O)NCCCC[C@@H]1NC(=O)[C@@H]2C[C@H](C(=O)NCCCC[N+](C)(C)C)[C@H](c3cccc(OCCO)c3)N2C1=O as the molecule, how does the z-score read?
Answer: The z-score was -1.56.

Question: With CCCC[C@@H](O)C1=C(COc2ccccc2)Cn2c(=O)n(-c3ccccc3)c(=O)n2[C@H]1CO as the molecule, how does the z-score read?
Answer: The z-score was 0.0088.

Question: With C=CCOC(=O)[C@H]1[C@@H]2C(=O)O[C@@H](c3ccccc3)[C@@H](c3ccccc3)N2[C@@H](c2ccc(OCCOC(=O)[C@H]3C[C@H]4C(=O)N[C@@H](CCCCN(C)C)C(=O)N4[C@H]3c3ccc(O)cc3)cc2)[C@]12C(=O)Nc1ccccc12 as the molecule, how does the z-score read?
Answer: The z-score was 0.95.

Question: For C=CCNC(=O)[C@H]1[C@@H]2C(=O)O[C@@H](c3ccccc3)[C@@H](c3ccccc3)N2[C@@H](c2ccc(OCCO)cc2)[C@]12C(=O)N(C(=O)OCCOC)c1ccc(C#CC3=CCCCC3)cc12, which z-score is on record?
Answer: The z-score was -0.344.

Question: For COC(=O)[C@@]1(Cc2ccccc2)[C@H]2c3cc(C(=O)N4CCCC4)n(Cc4ccc(OC(F)(F)F)cc4)c3C[C@H]2CN1C(=O)c1ccccc1, which z-score is on record?
Answer: The z-score was -2.46.

Question: Which z-score does the source give for COc1ccc([Si](C)(C)[C@H]2[C@H](CCn3cc(CCO)nn3)O[C@@]3(C(=O)N(Cc4cccc(N5C(=O)c6cccc7cccc5c67)c4)c4ccccc43)[C@@H]2C)cc1 here?
Answer: The z-score was -6.02.

Question: With COC(=O)[C@@]1(Cc2ccc(F)cc2)[C@H]2c3cc(C(=O)N4CCCC4)n(Cc4ccccc4)c3C[C@H]2CN1C(=O)c1ccccc1 as the molecule, how does the z-score read?
Answer: Its z-score is -0.874.

Question: Which z-score does the source give for CCC[C@@H]1C[C@@]1(CCC)[C@@H](NC(=O)c1ccco1)c1ccc(Cl)cc1 here?
Answer: The z-score was 0.254.

Question: With C[C@@]1([C@@H](NC(=O)c2cccs2)c2ccc(-c3ccccc3)cc2)C[C@H]1C1CCCCC1 as the molecule, how does the z-score read?
Answer: Its z-score is -0.0911.

Question: With O=C1O[C@H](c2ccccc2)[C@H](c2ccccc2)N2[C@H]1[C@@H](C(=O)N1CCN(c3ncccn3)CC1)[C@]1(C(=O)Nc3ccc(C#CCCO)cc31)[C@H]2c1ccccc1OCCO as the molecule, how does the z-score read?
Answer: Its z-score is -0.31.

Question: With C=C(COC)C(=O)CC[C@H](OC(=O)c1ccccc1-c1ccccc1C(=O)O)c1ccc(CO)o1 as the molecule, how does the z-score read?
Answer: The z-score was -0.176.

Question: For COCC(=C=CC[C@@H](O)c1ccccc1OCCO)C[C@@H](O)c1ccccn1, which z-score is on record?
Answer: Its z-score is -0.249.

Question: Which z-score does the source give for COC(=O)C(CC#Cc1ccc2c(c1)[C@]1(C(=O)N2)[C@H](c2ccc(OCCO)cc2)N2[C@H](c3ccccc3)[C@H](c3ccccc3)OC(=O)[C@H]2[C@@H]1C(=O)O)C(=O)OC here?
Answer: The z-score was 1.09.

Question: With COCCCNC(=O)[C@]1(Cc2ccccc2CN=[N+]=[N-])N=C(c2ccc(OCCCO)cc2)O[C@@H]1c1ccccc1CN=[N+]=[N-] as the molecule, how does the z-score read?
Answer: Its z-score is -2.2.

Question: Which z-score does the source give for C=C(C(=O)CC[C@H](OC(=O)c1cccnc1)c1ccc(OCCO)cc1)C(C)C here?
Answer: The z-score was -2.35.

Question: Which z-score does the source give for CC(C)CNC(=O)[C@@]1(C)c2ccccc2C(=O)N(Cc2ccccc2)[C@H]1c1ccc(CO)cc1 here?
Answer: The z-score was -0.0059.

Question: With CC(C)(C)OC(=O)CC[C@]1(C(=O)O)COC(c2ccc(OCCCO)cc2)=N1 as the molecule, how does the z-score read?
Answer: Its z-score is -0.249.

Question: For COc1ccc([Si](C)(C)[C@@H]2[C@@H](CC(=O)N(CCO)Cc3ccccc3)O[C@]3(C(=O)N(Cc4ccc(N5CCOC5=O)cc4)c4ccccc43)[C@H]2C)cc1, which z-score is on record?
Answer: Its z-score is -1.85.

Question: For CCCCC=C[C@@H](NC(=O)CCc1ccccc1)c1ccccc1, which z-score is on record?
Answer: The z-score was -2.09.

Question: Which z-score does the source give for C=C(/C(=C/C[C@@H](OC(=O)c1ccncc1)c1ccccc1OCCO)c1cnc2ccccc2c1)C(C)C here?
Answer: The z-score was -0.807.

Question: Which z-score does the source give for C=C(CCCC)/C(=C/C[C@@H](OC(=O)c1ccncc1)c1ccccc1OCCO)c1cc(C(=O)OC)ccc1OC here?
Answer: Its z-score is -1.38.

Question: With CC(C)N1C(=O)c2ccccc2[C@](C)(C(=O)O)[C@@H]1c1ccc(CO)cc1 as the molecule, how does the z-score read?
Answer: The z-score was -0.0713.

Question: With COC(=O)[C@@]1(Cc2ccc(OC)cc2)[C@H]2c3cc(C(=O)N(C)C)n(Cc4cc(C)n(C)n4)c3C[C@H]2CN1C(=O)c1ccccc1 as the molecule, how does the z-score read?
Answer: The z-score was -1.82.

From PubChem BioAssay
